# According to the supplement of paper PMC3334620:
# The full ranking holds about 33,000 sequences; the median of “E-score (-0.5 to 0.5)” is about -0.043, and the highest 2% start at about 0.37. The entries come from a sample that favours the highest values as a whole.
# Molecular target: T1, Upc2 (UniProt Q12151)
# T1 sequence: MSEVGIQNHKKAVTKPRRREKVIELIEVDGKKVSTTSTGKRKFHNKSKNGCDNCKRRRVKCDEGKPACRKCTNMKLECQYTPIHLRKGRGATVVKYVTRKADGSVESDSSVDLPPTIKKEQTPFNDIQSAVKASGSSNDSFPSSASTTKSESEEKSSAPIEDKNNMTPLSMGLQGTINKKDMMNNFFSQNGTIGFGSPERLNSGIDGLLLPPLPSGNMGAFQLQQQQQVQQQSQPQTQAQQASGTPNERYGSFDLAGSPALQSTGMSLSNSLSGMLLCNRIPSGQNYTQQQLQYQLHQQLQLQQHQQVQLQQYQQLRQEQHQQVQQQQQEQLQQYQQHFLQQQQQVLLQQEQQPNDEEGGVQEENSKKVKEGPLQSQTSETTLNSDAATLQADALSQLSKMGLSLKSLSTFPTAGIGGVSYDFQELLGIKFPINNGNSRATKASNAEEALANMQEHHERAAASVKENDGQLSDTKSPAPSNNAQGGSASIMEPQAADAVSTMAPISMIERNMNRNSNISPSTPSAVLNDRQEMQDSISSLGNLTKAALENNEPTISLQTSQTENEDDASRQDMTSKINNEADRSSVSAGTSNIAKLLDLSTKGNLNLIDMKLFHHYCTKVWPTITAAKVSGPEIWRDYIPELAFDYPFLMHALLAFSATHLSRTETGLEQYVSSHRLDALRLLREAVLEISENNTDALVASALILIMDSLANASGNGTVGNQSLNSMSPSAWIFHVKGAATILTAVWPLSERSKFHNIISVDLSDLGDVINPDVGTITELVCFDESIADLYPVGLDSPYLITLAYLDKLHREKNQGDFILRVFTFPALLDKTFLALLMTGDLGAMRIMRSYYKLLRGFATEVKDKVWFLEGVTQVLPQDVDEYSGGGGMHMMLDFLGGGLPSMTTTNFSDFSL
# Assay: PBM E-score (8-mer binding enrichment) (E-score (-0.5 to 0.5)); higher = stronger / more preferred TF binding
# Settings: protein concentration: 200 nM; construct: GST-full length
# Outline: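 The E-score, a modified Wilcoxon-Mann-Whitney statistic, was computed by the Universal PBM Analysis Suite for every ungapped eight-base word pooled with its reverse complement. Scans behind it were normalised with masliner after bound GST-tagged yeast transcription factors were detected with fluorescent anti-GST. The proteins, at about 100-200 nM, had been applied to universal all-10-mer Agilent arrays made double-stranded by primer extension.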
row,Sequence,PBM E-score
1,ACTTGTCA,-0.235
2,ACTTCTGA,-0.307
3,GTATCGAA,0.142
4,CCGAGCCA,-0.0165
5,GGTATACC,0.214
6,GTTGTGAA,0.00742
7,GCGAAAAA,0.148
8,AAGATACG,0.349
9,GTACGACA,0.468
10,CCTCATAG,-0.226
11,AGGTTCGG,0.022
12,ACGAAACG,0.403
13,GACGAGTA,0.104
14,CCTTCGTC,0.00619
15,AACGACCT,0.386
16,CCTACGAC,0.232
17,CTGGGGCA,-0.2
18,CCGGCTAA,-0.199
19,AGTCGCTC,0.0535
20,GGTTCGTA,0.445
21,GGACGTAC,0.138
22,AACAAGGC,-0.167
23,AGACGAAG,0.0695
24,CTTGTACA,-0.0692
25,CACGGCTC,-0.128
26,ACTTATTG,-0.116

row,Sequence,PBM E-score
1,ATCAGTGC,-0.0682
2,CAGATTGG,-0.303
3,CGTGCACG,0.134
4,CATATATC,0.114
5,CTAGGTCA,-0.214
6,AGTATAAA,0.238
7,GACGACCA,0.071
8,ACGAGGTG,0.367
9,GGTACAAC,-0.0773
10,TCTCGTCA,-0.0265
11,GGTTTACA,-0.0166
12,CCACCAGA,-0.0981
13,GACGGTGC,0.0569
14,ATCGAGAG,0.0513
15,ATACGATG,0.473
16,CGCGACCA,0.116
17,ATCGTCCG,-0.101
18,CCTAAACC,0.0842
19,ATACGCAG,0.352
20,ATTTAACA,0.0412
21,TCCGGGAA,-0.0708
22,CCTTCGCA,0.0293
23,CCGAGAAC,0.117
24,GCCGTAAA,0.385
25,CTACGGCA,0.0153
26,AGATAAGA,0.0794

row,Sequence,PBM E-score
1,CCTACACA,-0.118
2,GGTACAGA,-0.0181
3,AACGAACA,0.426
4,GGTATAGA,0.111
5,TGCAACAA,-0.117
6,CCGAGCGA,0.193
7,AATTTACG,0.335
8,ACGTCGTA,0.458
9,AATCGATT,0.128
10,CACCGTAG,0.0923
11,CGTCGTTA,0.376
12,CAGGAACG,0.396
13,ATATGAAG,-0.19
14,GCAGTGGA,-0.123
15,CGTGCGAA,0.214
16,GCAAGCGA,0.174
17,GCCGCGTA,0.271
18,ATGCGTGC,0.03
19,ATGTATAC,0.263
20,CCATACGA,0.473
21,ATATAAAC,0.187
22,CCACAGCG,-0.302
23,ACGAGTTA,0.392
24,TACGTACA,0.341
25,AACGATCC,0.345
26,AAAGCATG,-0.169

row,Sequence,PBM E-score
1,CGCTACAG,-0.105
2,TGAAATCA,-0.103
3,ACACGACT,0.194
4,ATATACCA,0.0254
5,AAACGGCG,0.401
6,TCTCACCA,-0.14
7,ACCGATAA,0.158
8,ATATCGTA,0.427
9,CTCTATAC,0.397
10,CGATCGAA,0.24
11,CCATTCTA,-0.068
12,GGTTACTA,-0.0998
13,CCTCGTAA,0.444
14,CATAATCC,-0.0711
15,CTGTAAAG,-0.0138
16,CGGAGAAA,0.158
17,CAGTCGGA,-0.016
18,AGTAAACC,-0.0507
19,CGTTCGGA,0.265
20,GAGTAACC,0.101
21,GCTGGACC,-0.0565
22,GCCGTGCA,-0.291
23,ACTATACG,0.478
24,CGTTGCTA,0.0827
25,GCGTATAC,0.454
26,GCGTACGC,0.281

row,Sequence,PBM E-score
1,ACCCACAC,0.11
2,AACGACAG,0.419
3,AGGTCGTC,0.0416
4,CACGACAA,0.0377
5,TTCCGGAA,-0.206
6,GGTATAAC,0.135
7,ATTTAGAA,-0.14
8,ATCTCCTG,-0.0597
9,CGTTATAC,0.367
10,TACAGCAA,0.138
11,TATACGCA,0.449
12,ACGTATAA,0.437
13,CGCGTATA,0.451
14,AATCCATG,-0.252
15,ACGAGTGC,0.377
16,ACACGAAG,0.211
17,AGTCTATA,0.0445
18,AGTATAGA,0.137
19,CGTACATA,0.415
20,GGACGAAC,0.0508
21,AGCGTAAT,-0.0565
22,ACCGAGCT,0.186
23,ATCGTATC,0.426
24,ACTTACGG,0.194
25,ACCATACC,-0.0989
26,ATACGTAT,0.372

row,Sequence,PBM E-score
1,ACCACACC,-0.185
2,CGCAAACA,0.0866
3,GGACGGGA,-0.0849
4,GAAATGTC,-0.0124
5,ACTTTTCA,-0.0685
6,GGCGTAAC,0.0403
7,GGACCTAC,0.0699
8,CAAGCGAC,0.169
9,CGACCGTA,0.373
10,GCCGTACC,0.379
11,CACCCTTC,-0.0111
12,CACGAAAC,0.0525
13,TAATCTCA,-0.058
14,CCTTAACG,0.38
15,TAAGACAA,0.0602
16,GCAGTACC,-0.124
17,GTGTCGCA,0.0927
18,ATATACCG,0.194
19,CCTTGCCC,-0.056
20,TAGGCAAA,-0.108
21,CAATACGG,0.196
22,ACGAGAAC,0.375
23,AGTACCGC,0.1
24,AAGAGACG,0.102
25,CGCAGCCC,-0.0774
26,TCGCACGA,0.0732

row,Sequence,PBM E-score
1,ATGTCTTG,-0.0852
2,CATCAGTC,-0.123
3,ACATCGTG,-0.0454
4,CTGTATAA,0.156
5,ATAAACGC,0.344
6,CACGACTC,0.0449
7,TATCGTAA,0.384
8,CTCTCGTA,0.453
9,CGTAAACA,0.39
10,CCTAAGGA,-0.0656
11,CGCCGTAA,0.285
12,CACTGTGC,-0.118
13,AACGAGCA,0.444
14,AACGATGG,0.391
15,AGTACAGC,-0.156
16,GATCGTTA,0.291
17,ATGAACGC,0.14
18,CTTTTGGA,-0.147
19,TCATGAAA,0.0303
20,ACTCGTAC,0.472
